# Measurements published in PubChem BioAssay (Tox21).
# Records with an inconclusive call do not appear. Where a call stands in place of a potency, no number is given. Activity calls are given as the source filed them. The call rests on the fitted dose curve; in most records, active means well fitted cell-killing curve with a large enough effect in the repeat runs; inconclusive means weak or mixed curves, or effect the other way; inactive means flat fitted curve, though single readings scatter.
# Experiment: qHTS assay to identify small molecule antagonists of the estrogen receptor alpha (ER-alpha) signaling pathway using the BG1 cell line in the presence of 0.1 nM 17-beta-estradiol - cell viability counter screen (AID 1259241); further: nearly all actives have a fitted effect of over 40% in size
# Conditions: VM7Luc4E2 (BG1) viability, CellTiter-Fluor protease, 22 h, 0.1 nM estradiol agonist added; series mostly up to 92.4 µM
# Source text: National Center for Advancing Translational Sciences [NCATS]
# NIH Chemical Genomics Center [NCGC]
# U.S. Environmental Protection Agency [EPA]
# National Institutes of Environmental Health Sciences [NIEHS]
# National Toxicology Program [NTP]
# U.S. Food and Drug Administration [FDA]
# Estrogen receptor (ER), a member of the nuclear hormone receptor plays an important role in development, metabolic homeostasis and reproduction. Two subtypes of ER, ER-alpha and ER-beta, have similar expression patterns with some uniqueness in both types. Endocrine disrupting chemicals (EDCs) and their interactions with steroid hormone receptors like ER causes disruption of normal endocrine function. Therefore, it is important to understand the effect of environmental chemicals in ER signaling pathway. For identifying ER antagonists, VM7Luc4E2 cell line was used to screen against Tox21 compound libraries.
# VM7Luc4E2 cell line (provided by Denison MS, University of California) endogenously express full-length ER-alpha and is stably transfected with a plasmid containing four estrogen responsive elements (ERE) upstream of a luciferase reporter gene. The current screening for identification of ER-alpha inhibitors against Tox21 compound libraries used lower concentration (0.1 nM) of 17beta-Estradiol as a stimulator. The cytotoxicity of the Tox21 compound libraries against VM7Luc4E2 cell line was tested by measuring live-cell protease activity using CellTiter-Fluor assay in the same wells.
# Tox21 Assay Protocol Summary:
# VM7Luc4E2 cells were cultured in phenol red free assay medium containing 10% charcoal stripped FBS for 5 days prior to the assay. The cells were dispensed at 4,000 cells/well in 4 uL of assay medium into white wall/solid-bottom 1536-well plates (Corning Life Sciences, Corning, NY) using a Multidrop Combi (ThermoFisher Scientific, Waltham, MA) dispenser. After the assay plates were incubated at 37C and 5% CO2 for 24 hr, 23 nL of compounds dissolved in DMSO, positive controls or DMSO only was transferred to the assay plates by a Pintool station (Kalypsys, San Diego, CA). The transfer of compounds was followed by the addition of 1 uL of 0.1 nM (final concentration) agonist (17beta-Estradiol)/assay medium using a Flying Reagent Dispenser (FRD, Aurora Discovery, San Diego, CA). The plates were incubated at 37C and 5% CO2 for 22 hr. For cytotoxicity assay, 1 uL of CellTiter-Fluor reagent (Promega Corporation, Madison, WI) was added to each well using the FRD and after 30 min incubation at 37C and 5% CO2, The fluorescence intensity was measured using ViewLux plate reader (PerkinElmer, Shelton, CT).
row,SMILES,Potency
1,CN[C@@H](C)[C@H](O)c1ccccc1,inactive
2,NCCc1cc(O)c(O)cc1O,inactive
3,CC[N+]1(C)CCCC(OC(=O)C(O)(c2ccccc2)c2ccccc2)C1 (stereo not given),inactive
4,Nc1cccc2ccccc12,inactive
5,O=C(O)C(F)(F)C(F)(F)C(F)(F)C(F)(F)C(F)(F)C(F)(F)C(F)(F)C(F)(F)F,inactive
6,CCCC1CCCCN1 (stereo not given),inactive
7,Cc1ccc2c(C)cccc2c1,inactive
8,NP(N)(=O)NC(=O)c1ccc(F)cc1,inactive
9,CCOC(=O)c1cncn1C(C)c1ccccc1 (stereo not given),inactive
10,CCCCCl,inactive
11,CN(C)C(=O)Nc1cccc(OC(=O)NC(C)(C)C)c1,inactive
12,OC[P+](CO)(CO)CO,inactive
13,COC(=O)C1(O)c2ccccc2-c2ccccc21,inactive
14,NC(=O)CF,inactive
15,CCC(=O)O[C@@H]1C=C2CCC3C(CCC4(C)C3CC[C@@H]4OC(=O)CC)C2CC1 (stereo not given in full),inactive
16,CC(C)c1ccc(NC(=O)N(C)C)cc1,inactive
17,CCCCCCCCP(=O)(O)O,inactive
18,CN1C(=O)CN=C(c2ccccc2)c2cc([N+](=O)[O-])ccc21,inactive
19,CCC(C)Cl (stereo not given),inactive
20,O=C(CCl)CCl,inactive

row,SMILES,Potency
1,CCOP(=O)(O)C(N)=O,inactive
2,N#CC(C#N)=Cc1ccc(O)c(O)c1,inactive
3,C[N+](C)(C)CCOC(=O)C(O)(c1ccccc1)c1ccccc1,inactive
4,Clc1ccccc1,inactive
5,CCNC(=O)NC(=O)/C(C#N)=N/OC,inactive
6,C=CCN1C[C@H](C)N([C@H](c2ccc(C(=O)N(CC)CC)cc2)c2cccc(OC)c2)C[C@H]1C,inactive
7,CC(C)(c1ccccc1)c1cc(-n2nc3ccccc3n2)c(O)c(C(C)(C)c2ccccc2)c1,inactive
8,CC(C)(C)OOC(C)(C)CCC(C)(C)OOC(C)(C)C,inactive
9,O=C1CC[C@@]2(O)[C@H]3Cc4ccc(O)c5c4[C@@]2(CCN3CC2CC2)[C@H]1O5,inactive
10,O=C(O)COc1cc(Cl)c(Cl)cc1Cl,inactive
11,CC(C)(C)NCC(O)c1ccccc1Cl (stereo not given),inactive
12,C1CCNCC1,inactive
13,O=C(O)C(O)C(O)C(=O)O (stereo not given),inactive
14,Oc1cccc(Cl)c1,inactive
15,COc1ccc(C(=O)c2c(C)n(CCN3CCOCC3)c3ccccc23)cc1,inactive
16,CN(C1CCCCC1)C1CCCCC1,inactive
17,Cc1cnc(C2=NC(C)(C(C)C)C(=O)N2)c(C(=O)O)c1 (stereo not given),inactive
18,NC(=S)c1c(Cl)cccc1Cl,inactive
19,CCC1(C2=NCCN2)Cc2ccccc2O1 (stereo not given),inactive
20,COc1ccccc1N1CCNCC1,inactive
